Experimental data published in PubChem BioAssay AID1159580 (chemical genetic matrix, 2015).
Out of some 5,500 compounds screened, about 2,000 (36%) were called active. Inconclusive results (about 18%) are left out. Cut-off read from the data, not from the text of the source: active = normalized growth mostly below about 0.91 (no sharp cut-off); inconclusive = no clear call, values can overlap the other calls; inactive = mostly above about 0.92. The list shows a part of the results.

Experiment: chemical genetic growth profiling, strain panel (AID 1159580);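 note: tested at 20 µM; growth read once vehicle control cultures reached saturation at 30 °C; 1 = growth at the plate median or of vehicle wells; lower values mean less growth of the strain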
Conditions: growth OD

Measured: normalized growth

COS(C)(=O)=O
inactive: S. cerevisiae deletion strains, locus YJR075W, strain HOC1, hits give low values 1.01 | S. cerevisiae deletion strains, locus YKL009W, strain mrt4, hits give low values 1.03 | S. cerevisiae deletion strains, locus YKL068W, hits give low values 1.01 | S. cerevisiae deletion strains, locus YKL085W, strain MDH1 (second series), hits give low values 1.02 | S. cerevisiae deletion strains, locus YKL085W, strain MDH1, hits give low values 1.02 | S. cerevisiae deletion strains, locus YKL160W, strain elf1, hits give low values 1 | S. cerevisiae deletion strains, locus YKL190W, strain CNB1, hits give low values 1 | S. cerevisiae deletion strains, locus YKR001C, strain vps1, hits give low values 1.01 | S. cerevisiae deletion strains, locus YKR026C, strain gcn3, hits give low values 0.996 | S. cerevisiae deletion strains, locus YKR091W, strain srl3, hits give low values 0.993 | S. cerevisiae deletion strains, locus YLL001W, strain dnm1, hits give low values 0.996 | S. cerevisiae deletion strains, locus YLL026W, hits give low values 0.996 | S. cerevisiae deletion strains, locus YLL041C, strain sdh2, hits give low values 1 | S. cerevisiae deletion strains, locus YLR027C, strain aat2, hits give low values 0.97 | S. cerevisiae deletion strains, locus YLR039C, strain RIC1, hits give low values 1.07 | S. cerevisiae deletion strains, locus YLR058C, strain SHM2, hits give low values 1.01 | S. cerevisiae deletion strains, locus YLR102C, strain apc9, hits give low values 1.01 | S. cerevisiae deletion strains, locus YLR113W, strain HOG1, hits give low values 0.983 | S. cerevisiae deletion strains, locus YLR221C, strain rsa3, hits give low values 0.961 | S. cerevisiae deletion strains, locus YLR258W, strain gsy2, hits give low values 1.03 | S. cerevisiae deletion strains, locus YLR262C, strain YPT6 (second series), hits give low values 0.997 | S. cerevisiae deletion strains, locus YLR262C, strain YPT6, hits give low values 1.06 | S. cerevisiae deletion strains, locus YLR268W, strain sec22, hits give low values 0.973 | S. cerevisiae deletion strains, locus YLR320W, strain mms22, hits give low values 0.954 | S. cerevisiae deletion strains, locus YLR330W, strain CHS5, hits give low values 1.01 | S. cerevisiae deletion strains, locus YLR342W, strain FKS1 (second series), hits give low values 1.08 | S. cerevisiae deletion strains, locus YLR342W, strain FKS1, hits give low values 0.992 | S. cerevisiae deletion strains, locus YLR357W, strain rsc2, hits give low values 0.935 | S. cerevisiae deletion strains, locus YLR370C, strain arc18, hits give low values 1 | S. cerevisiae deletion strains, locus YLR371W, strain rom2, hits give low values 1.02 | S. cerevisiae deletion strains, locus YLR384C, strain iki3, hits give low values 0.982 | S. cerevisiae deletion strains, locus YLR418C, strain cdc73, hits give low values 0.95 | S. cerevisiae deletion strains, locus YML016C, strain PPZ1, hits give low values 1 | S. cerevisiae deletion strains, locus YML032C, strain rad52, hits give low values 1.03 | S. cerevisiae deletion strains, locus YML120C, strain ndi1, hits give low values 1 | S. cerevisiae deletion strains, locus YML124C, strain tub3, hits give low values 1.01 | S. cerevisiae deletion strains, locus YMR058W, strain fet3, hits give low values 1.02 | S. cerevisiae deletion strains, locus YMR078C, strain ctf18, hits give low values 1.02 | S. cerevisiae deletion strains, locus YMR125W, strain sto1, hits give low values 0.992 | S. cerevisiae deletion strains, locus YMR129W, hits give low values 0.997 | S. cerevisiae deletion strains, locus YMR205C, strain PFK2, hits give low values 1 | S. cerevisiae deletion strains, locus YMR223W, strain ubp8, hits give low values 1.05 | S. cerevisiae deletion strains, locus YMR231W, strain pep5, hits give low values 0.985 | S. cerevisiae deletion strains, locus YMR263W, strain SAP30, hits give low values 0.995 | S. cerevisiae deletion strains, locus YMR307W, strain GAS1, hits give low values 1.05 | S. cerevisiae deletion strains, locus YNL067W, strain RPL9B, hits give low values 1 | S. cerevisiae deletion strains, locus YNL071W, strain lat1, hits give low values 1 | S. cerevisiae deletion strains, locus YNL128W, strain TEP1, hits give low values 0.987 | S. cerevisiae deletion strains, locus YNL153C, strain GIM3, hits give low values 0.976 | S. cerevisiae deletion strains, locus YNL183C, strain NPR1, hits give low values 1 | S. cerevisiae deletion strains, locus YNL209W, strain ssb2, hits give low values 1.01 | S. cerevisiae deletion strains, locus YNL233W, strain BNI4, hits give low values 0.99 | S. cerevisiae deletion strains, locus YNL248C, strain rpa49, hits give low values 0.998 | S. cerevisiae deletion strains, locus YNL250W, strain rad50, hits give low values 1.02 | S. cerevisiae deletion strains, locus YNL271C, strain bni1, hits give low values 1.02 | S. cerevisiae deletion strains, locus YNL298W, strain CLA4, hits give low values 1.02 | S. cerevisiae deletion strains, locus YNL307C, strain MCK1, hits give low values 1.03 | S. cerevisiae deletion strains, locus YNL322C, strain KRE1 (second series), hits give low values 0.976 | S. cerevisiae deletion strains, locus YNL322C, strain KRE1, hits give low values 1.01 | S. cerevisiae deletion strains, locus YNR049C, strain mso1, hits give low values 0.995 | S. cerevisiae deletion strains, locus YNR052C, strain pop2, hits give low values 1.03 | S. cerevisiae deletion strains, locus YOL006C, strain TOP1, hits give low values 1.03 | S. cerevisiae deletion strains, locus YOL012C, strain htz1 0.976 | S. cerevisiae deletion strains, locus YOL147C, strain pex11, hits give low values 1.01 | S. cerevisiae deletion strains, locus YOR001W, strain rrp6, hits give low values 0.942 | S. cerevisiae deletion strains, locus YOR061W, strain CKA2, hits give low values 1 | S. cerevisiae deletion strains, locus YOR069W, strain VPS5, hits give low values 1.01 | S. cerevisiae deletion strains, locus YOR070C, strain gyp1, hits give low values 0.989 | S. cerevisiae deletion strains, locus YOR080W, strain dia2, hits give low values 0.986 | S. cerevisiae deletion strains, locus YOR083W, strain WHI5, hits give low values 1.01 | S. cerevisiae deletion strains, locus YOR106W, strain vam3, hits give low values 1.03 | S. cerevisiae deletion strains, locus YOR136W, strain idh2, hits give low values 1.01 | S. cerevisiae deletion strains, locus YOR144C, strain elg1, hits give low values 1 | S. cerevisiae deletion strains, locus YOR184W, strain ser1, hits give low values 1.05 | S. cerevisiae deletion strains, locus YOR231W, strain MKK1, hits give low values 0.987 | S. cerevisiae deletion strains, locus YOR265W, strain rbl2, hits give low values 0.999 | S. cerevisiae deletion strains, locus YOR270C, strain vph1, hits give low values 0.981 | S. cerevisiae deletion strains, locus YOR290C, strain snf2, hits give low values 0.995 | S. cerevisiae deletion strains, locus YOR316C, strain cot1, hits give low values 1.02 | S. cerevisiae deletion strains, locus YPL051W, strain arl3, hits give low values 1.02 | S. cerevisiae deletion strains, locus YPL055C, strain LGE1, hits give low values 0.968 | S. cerevisiae deletion strains, locus YPL078C, strain atp4, hits give low values 1.01 | S. cerevisiae deletion strains, locus YPL106C, strain sse1, hits give low values 0.99 | S. cerevisiae deletion strains, locus YPL240C, strain hsp82, hits give low values 0.995 | S. cerevisiae deletion strains, locus YPL241C, strain CIN2, hits give low values 1 | S. cerevisiae deletion strains, locus YPL256C, strain CLN2, hits give low values 0.99 | S. cerevisiae deletion strains, locus YPR119W, strain clb2, hits give low values 1 | S. cerevisiae deletion strains, locus YPR141C, strain kar3, hits give low values 1.02 | S. cerevisiae deletion strains, locus YPR163C, strain tif3, hits give low values 1 | S. cerevisiae deletion strains, locus YPR167C, strain met16, hits give low values 1.01 | S. cerevisiae deletion strains, strain wtn01, hits give low values 0.981 | S. cerevisiae strains, strain wild type, hits give low values 1.01
